Sampled rows, rich in hits. Any-hit rate of the full collection: about 32%.
CYP2C9 inh = inhibitors of human CYP2C9 | inhibition, % at 5 µM | CYP2C9 Supersomes, luciferin-H conversion, luminescence | P11712 | AID 777 | 96,000 compounds, 20% hits;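 active = blocking of liver enzyme CYP2C9 beyond about 50% at 5 µM, limit read from the data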
Target sequence (P11712 whole entry, looked up): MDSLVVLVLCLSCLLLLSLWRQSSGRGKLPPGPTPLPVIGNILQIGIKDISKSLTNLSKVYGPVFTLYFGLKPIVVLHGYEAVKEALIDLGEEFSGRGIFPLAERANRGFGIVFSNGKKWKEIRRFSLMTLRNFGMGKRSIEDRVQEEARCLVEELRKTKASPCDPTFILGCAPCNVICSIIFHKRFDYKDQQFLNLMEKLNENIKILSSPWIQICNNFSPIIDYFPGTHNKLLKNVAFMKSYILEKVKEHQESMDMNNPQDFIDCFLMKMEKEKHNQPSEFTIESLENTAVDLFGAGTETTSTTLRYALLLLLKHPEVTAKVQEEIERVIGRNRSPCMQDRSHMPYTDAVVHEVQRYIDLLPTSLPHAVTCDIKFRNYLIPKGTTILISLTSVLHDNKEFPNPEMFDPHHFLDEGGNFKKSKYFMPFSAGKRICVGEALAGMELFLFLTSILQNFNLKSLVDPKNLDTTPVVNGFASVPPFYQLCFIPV
CYP2C9 activ = activators of human CYP2C9; 96,000 compounds, 1.4% hits; activation factor at 5 µM; P11712; AID 1024; recombinant CYP2C9, luciferin-H conversion, luminescence; stronger effect = higher value; factor 1 = untreated enzyme, 0 = blocked;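 active = activation factor of 2 or more for CYP2C9 at a 5 µM dose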;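 also: 0 = sulfaphenazole-blocked wells and 1 = vehicle-only wells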
CYP2C19 inh = inhibitors of human CYP2C19; CYP2C19 Supersomes, luciferin-H EGE luminescence, 30 min; AID 778; P33261; inhibition, % at 5 µM; 96,000 compounds, 21% hits;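 active = CYP2C19 inhibition above a set limit at 5 µM in the primary screen, cut at about 50% in these data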;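 also: plate controls were negative control wells for no effect and 2.5 mM tranylcypromine positive control for full effect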
CYP2C19 activ = cytochrome P450 2C19 (human) activation; P33261; recombinant CYP2C19, luciferin-H EGE luminescence; stronger effect = higher value; 0 = fully inhibited enzyme, 1 = untreated enzyme; activation factor at 5 µM; 96,000 tested, under 10 active; AID 1025;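 active = activation factor of at least 2 at 5 µM in the primary screen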;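 also: 0 = wells with 2.5 mM tranylcypromine and 1 = vehicle-only wells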
PostGolgi yeast = growth inhibition of a yeast mutant, post-Golgi transport screen | inhibition, % at 10 µM | 98,000 compounds, 0.9% hits | post-Golgi transport phenotypic cell assay;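 also: yeast cells grown in 1536-well plates; yeast grown about 18 h at 30C before absorbance read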
PostGolgi ctrl = growth of the yeast control strain, post-Golgi counter-screen; 98,000 compounds, 5% hits; inhibition, % at 10 µM; efflux-deficient yeast background strain, growth absorbance A615, 16 h
Starred values were filed as active, the others as inactive; . = no result given. Rule as the data show it, unless noted: active = inhibition above about 30%; inactive = the rest.

SMILES	CYP2C9 inh	CYP2C9 activ	CYP2C19 inh	CYP2C19 activ	PostGolgi yeast	PostGolgi ctrl
COc1cccc(C2C(C#N)=C(N)Oc3cc(C)oc(=O)c32)c1OC (stereo not given)	74*	0.3	44	0.6	-4	5
Cn1nnnc1SCC(=O)Nc1ccc(N2CCOCC2)cc1	4	1	-3	1	-4	1
O=C(c1cnc2sccn2c1=O)N(Cc1ccccc1)c1ccccn1	50*	0.5	-2	1	4	-4
O=C(O)C1CCCCC1C(=O)NCCCn1ccnc1 (stereo not given)	14	0.9	16	0.8	4	-5
Cc1cccc(-c2c3c(=O)n(C)c(=O)n(C)c3cn2CC2CCCO2)c1 (stereo not given)	9	0.9	1	1	9	-3
CCOC(=O)N1CCN(C(=O)/C(=C/c2ccc(OC)cc2)NC(=O)c2ccccc2)CC1	77*	0.2	72*	0.3	-3	18
COc1ccc(C(c2nnnn2C2CCCC2)N2CCc3ccccc3C2)cc1OC (stereo not given)	29	0.7	47	0.5	-13	10
O=C(CN1CCN(Cc2ccc(F)cc2)C1=O)NCc1cccs1	16	0.8	14	0.9	-6	26
CCCCOC(=O)Nc1ccc(C(=O)OCCC)cc1	43	0.6	26	0.7	0	5
c1ccc(NCc2cccnc2)cc1	6	0.9	10	0.9	-1	-4
Cc1c(C(=O)NCc2cccnc2)sc2ncn(CC(=O)N3CCCCC3C)c(=O)c12 (stereo not given)	21	0.8	11	0.9	3	-4
Cn1c(SCC(=O)N2c3ccccc3Sc3ccccc32)nnc1-c1ccco1	70*	0.3	68*	0.3	2	26
CCOC(=O)N1CCN(C(=O)CCN2C(=O)COc3ccc(C)cc32)CC1	-14	1.1	5	1	9	18
CNC(=O)Nc1ccccc1C(=O)NCc1ccccc1	14	0.9	37	0.6	7	-4
c1ccc2c3c([nH]c2c1)-c1[nH]ncc1CC3	67*	0.3	24	0.8	-3	1
COc1ccc(-c2nc(CS(=O)CC(=O)NCCCN3CCCC3)c(C)o2)cc1OC (stereo not given)	-3	1	5	1	-2	8
CCOCCCNC(=O)C1CCN(C(=O)Nc2ccc(Cl)cc2)CC1	-9	1.1	-9	1.1	-2	-3
CC1CCCc2sc3nc(NCc4ccco4)n4ncnc4c3c21 (stereo not given)	.	.	.	.	-1	57*
COc1ccc(CN(C)C2CCCCC2)c(C)c1C	-2	1	76*	0.2	-8	-4
OCCNCCCOc1ccc(Cl)cc1Br	-2	1	5	0.9	7	-1
CCCCn1nnc(NC(=O)CC23CC4CC(CC(C4)C2)C3)n1	-12	1.1	5	0.9	8	12
CCOC(=O)N1CCN(C(=O)Cc2ccc(C)cc2)CC1	45	0.6	24	0.8	3	5
CCOC(=O)c1nn(-c2sc(C(=O)OC)c(C)c2C(=O)OC)cc1O	61*	0.4	100*	0	2	18
CC(C)(C)n1nc2c(c1NC(=O)Cc1cccs1)CSC2	76*	0.2	38	0.6	-3	27
CN(CC(=O)O/N=C(\N)c1cccc([N+](=O)[O-])c1)S(=O)(=O)c1ccccc1	12	0.9	59*	0.4	-5	15
SMILES	CYP2C9 inh	CYP2C9 activ	CYP2C19 inh	CYP2C19 activ	PostGolgi yeast	PostGolgi ctrl
CNC(=O)C(Sc1ccccc1)c1ccccc1 (stereo not given)	44	0.6	91*	0.1	5	5
Cn1cc(-c2nnnn2-c2ccc(Cl)cc2)c(C(F)(F)F)n1	40	0.6	100*	0	0	5
COc1ccccc1C(=O)N(Cc1nc(-c2ccc(Cl)cc2)no1)C(C)C	32	0.7	64*	0.4	2	32*
COc1cc(-c2nn3c(COc4ccccc4)nnc3s2)cc(OC)c1OC	25	0.7	12	0.9	4	12
CC(C)C(=O)N/N=C/c1ccc(OCc2ccccc2)cc1	14	0.9	20	0.8	1	5
O=S(=O)(Nc1ccc(S(=O)(=O)N2CCCCC2)cc1)c1ccc(Br)s1	96*	0	18	0.8	-2	12
Cc1ccccc1Cn1ccc(NC(=O)c2cc3nc(-c4ccco4)cc(C(F)(F)F)n3n2)n1	58*	0.4	50*	0.5	1	0
O=C(c1cc(S(=O)(=O)N2CCOCC2)ccc1F)N1CCN(Cc2ccccc2)CC1	9	0.9	75*	0.3	-1	9
O=C(Nc1ccccc1-c1nc2ccccc2s1)c1cccnc1Cl	12	0.9	1	1	2	19
CC(NC(=O)CCSc1nc(-c2ccc3c(c2)OCO3)cc(C(F)(F)F)n1)c1ccccc1 (stereo not given)	83*	0.2	81*	0.2	5	4
c1cnc(N2CCN(c3ncnc4c3oc3ccccc34)CC2)nc1	30	0.7	30	0.7	.	.
CCNc1nc(NCc2ccccc2)nc(Oc2ccc(=O)[nH]n2)n1	.	.	.	.	4	-2
Cc1ccc(S(=O)(=O)N(c2nc(N(C)C)nc(N(C)C)n2)n2cnnc2)cc1	54*	0.5	-6	1.1	11	9
CSC1=NCCN1C(=O)Cc1ccc(Cl)cc1	27	0.7	57*	0.4	8	-2
CCn1cc(C(=O)N2CCN(C(=O)c3ccco3)CC2)c2cc(OC)c(OC)cc2c1=O	5	0.9	0	1	-2	6
O=C(CCCSc1nc2ccccc2[nH]1)NCc1ccco1	-102	2*	17	0.8	11	2
COCCOc1nc2c(c(=O)n(C)c(=O)n2C)n1Cc1cccc(OC)c1	36	0.6	12	0.9	-3	14
COc1ccc(-c2noc(-c3ccccc3Cl)n2)cc1OC	-3	1	15	0.9	9	16
O=C(NCc1ccccc1)c1cc2ccccc2o1	-3	1	46	0.5	7	6
COc1cccc(/C=N/NC(=O)c2ccc(COc3ccc(Cl)cc3Cl)o2)c1	14	0.9	15	0.9	7	-8
COC(=O)c1ccc(CSc2nc3c(c(=O)n2-c2ccc(Br)cc2)SCC3)o1	92*	0.1	90*	0.1	-3	13
COc1ccc(NS(=O)(=O)c2ccc(O)c(C(=O)OCC(=O)N3CC(C)OC(C)C3)c2)cc1 (stereo not given)	82*	0.2	71*	0.3	-1	11
O=C(COC(=O)c1cccs1)c1ccc2c(c1)OCCO2	87*	0.1	83*	0.2	-5	17
C=CCOc1cccc(C2C(C(=O)c3ccc(C)o3)=C(O)C(=O)N2CCN(C)C)c1 (stereo not given)	-7	1.1	-4	1	20	-1
CCOc1cc2[nH]c(=O)n(Cc3cccc(OC)c3)c(=O)c2cc1OCC	7	0.9	-4	1	-2	8
CCCNC(=O)c1ccccc1NC(=O)c1ccc(CSc2ccccc2)cc1	79*	0.2	74*	0.3	12	80*

Assay outcomes: PubChem, several laboratories
